From PubChem BioAssay
The sample as a whole holds a higher share of hits than the screen did.
Tgondii IFNg: inhibitors of Toxoplasma gondii growth with IFN-gamma | Toxoplasma gondii growth in IFN-gamma-treated host cells; active compounds read low | activity change, negative = inhibition, % (concentration not given with the values) | 3.8% of 69,000 active | AID 1259416; in the data active means activity change below about -70%, passing the limit was not always enough;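 further: host cells are HeLa cells infected with Toxoplasma gondii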
Large screens that a line does not name were inactive; ! = a repeat was not active.

Brc1ccc(Nc2c3ccccc3nc3ccccc23)cc1	Tgondii IFNg -92
Cc1noc(C)c1CN1CC2(CCN(C(=O)N(C)C)C2)CC1=O (centres undefined)	none
C[C@]12CC[C@@H]3c4ccc(O)cc4CC[C@H]3[C@@H]1CC[C@@H]2O	Tgondii IFNg -84
O/N=C/c1ccc(-c2ccc(O)c(F)c2)c(Cl)c1O	Tgondii IFNg -87
COCCN1CCc2nc(-c3cnn(C)c3)nc(NC3CC3)c2C1	none
Cc1cccc(NC(=O)Nc2ccc(C)c(Cl)c2)n1	none
Cc1nc(-c2cccc(F)c2)sc1CCNC(=O)c1ccc(C(C)(C)C)cc1	none
CCOc1cccc(C2c3[nH]c4ccccc4c3CCN2C(=O)CCc2ccccc2)c1 (centres undefined)	none
O=C(Cn1ncc2c(N3CCN(c4ccccn4)CC3)ncnc21)Nc1ccccc1F	none
CCn1c(SCc2nc(-c3cccc(Cl)c3)oc2C)nc2c(=O)[nH]cnc21	none
COc1cccc(CN2CCCC(c3nc(C)n4ccccc34)C2)c1 (centres undefined)	none
Cc1ccc(-c2cc(O)c3c(c2)CN(CC2CCCN2C)CCO3)s1 (centres undefined)	none
COc1ccc(CC(=O)N2CCC3(CC2)OC(C(N)=O)Cn2ccnc23)cc1 (centres undefined)	none
CN1c2ccccc2C(=O)N2CCc3c([nH]c4ccccc34)C21 (centres undefined)	Tgondii IFNg -80
O=C(Cc1ccc(F)cc1)N1CCC2(CC1)Nc1ccc(Cl)cc1-n1cccc12	none
O=C(NCCc1csc(-c2ccc(Cl)cc2)n1)c1cccc(F)c1	none
O=C(NCc1ccccc1)[C@H]1CCS(=O)(=O)[C@H]2CNC[C@@H]12	none
CN(C)C(=O)N1CCO[C@@H]2[C@H]1CC[C@H]2OCCN1CCCC1	none
CCOC(=O)Cn1c(-c2cccs2)cc2cccnc21	none
COc1ccccc1C(=O)N1CCN(C(=O)Cn2nnc(-c3ccc(C)cc3)n2)CC1	none
O=C(NCc1nc(-c2ccncc2)n[nH]1)Nc1ccccc1C(F)(F)F	none
N#Cc1ccc(OCc2ccc(C(F)(F)F)cc2)cc1	Tgondii IFNg -81
COc1ccccc1C(=O)N1CCc2c([nH]c3ccccc23)C1c1ccc(Cl)cc1 (centres undefined)	none
O=c1cc(N2CCNCC2)oc2c(-c3ccccc3)cccc12	Tgondii IFNg -85!
Cc1cc(N2CCN(C(=O)c3ccccc3Cn3cncn3)CC2)nc2ccccc12	none
COC(=O)C1CC23C=CNC4CCC5(c6ccccc6NC15C2C)C43 (centres undefined)	Tgondii IFNg -85.5
C=CCNc1sc(C(=O)c2ccc(Cl)cc2)c(N)c1C#N	none
CCOCC(=O)N1Cc2ncn(C)c2C(COCc2cccc(C)n2)C1 (centres undefined)	none
COc1ccccc1NC(=O)CSc1nc2ccccc2n1CC(=O)N1CCOCC1	none
CCc1ncnc2c1CCN(C(=O)c1cc(C)on1)CC2	none
Cn1ccc2cc(S(=O)(=O)N3CCCC(C(=O)NCCCN4CCCC4=O)C3)ccc21 (centres undefined)	none
CCc1ccc(C(=O)N2CC(C(=O)N3CCOCC3)C3(CCOCC3)C2)cc1 (centres undefined)	none
COC(=O)c1sc(SC)c(S(=O)(=O)c2ccc(Cl)cc2)c1C	none
Cc1ccc2[nH]cc(CCN3CC(C(=O)NC4CCCCCC4)CC3=O)c2c1 (centres undefined)	none
CCOc1ccccc1C(=O)N1CCC2(CC1)Nc1ccc(Cl)cc1-n1cccc12	Tgondii IFNg -103.9
CCC(CC)C(=O)NCCn1ncc(-c2cnccn2)c1-c1cccs1	none
CC1CCCCN1S(=O)(=O)c1ccc2c(c1)CCC(=O)N2CC(=O)Nc1ccc2c(c1)OCCO2 (centres undefined)	none
c1ccc(-c2[nH]ncc2-c2ccnc3ccccc23)nc1	Tgondii IFNg -80!
CCc1ncc(-c2c(-c3ccccc3)ncn2Cc2ccccc2F)cn1	none
CC[C@@]1(O)C(=O)OCc2c1cc1n(c2=O)Cc2c-1nc1cc(F)c(C)c3c1c2[C@@H](N)CC3	Tgondii IFNg -86
Cc1ccc2[nH]c3c(=O)n(CCCN4CCN(C)CC4)cnc3c2c1	none
CC(=O)Nc1ccc(C)c(NC(=S)Nc2ccc(Cl)c(Cl)c2)c1	none
CCOc1ccc(CN2CCC(N)(C(=O)O)C2)cn1 (centres undefined)	none
Cc1nn(-c2ccccc2)c2sc(C(=O)N3CCCC(N)CC3)cc12 (centres undefined)	none
COc1ccc(NC(=O)Nc2ccc(-c3nc(-c4ccc(C)cc4C)co3)cc2)cc1OC	none
CS(=O)(=O)N1CCc2c(COCCN3CCCC3)cncc2C1	none
O=C(Nc1ccc2c(c1)OCCO2)c1csc(-c2cccc3c2CCO3)n1	none
CCCOC1CCCN(C(=O)CCNC(=O)c2ccc(F)cc2)C1 (centres undefined)	none
CN1CCN(Cc2ccccc2)C2(CCN(S(=O)(=O)N(C)C)CC2)C1=O	none
O=C(c1scc2c1OCCO2)N1CC[C@@H](c2ccc(F)cc2)[C@H](O)C1	none
Cc1noc(-c2ccc(N(C)Cc3ccncn3)nc2)n1	none
CN(Cc1ccccn1)C(=O)[C@@]12COC[C@@H]1CN(S(C)(=O)=O)C2	none
COc1cccc(C(=O)Nc2ccc(-c3nc(Cn4cc(C)cn4)c(C)o3)cc2)c1	Tgondii IFNg -93
CCCn1nnnc1SCC(=O)N1C(C)CCCC1C (centres undefined)	Tgondii IFNg -76
CC(C)C(=O)c1cc2c(s1)CCN2S(C)(=O)=O	Tgondii IFNg -85
CCNc1nc(OC)nc(SCC(=O)OC)n1	none
Cc1onc(-c2c(Cl)cccc2Cl)c1-c1nnc(NC(=O)c2ccco2)s1	none
CC(c1nccs1)N(C)C(=O)CCSc1ccc2c(c1)OCCO2 (centres undefined)	none
Cc1ccc(CN2C[C@@H]3c4nc(N5CCCC(C)C5)ncc4CS(=O)(=O)[C@H]3C2)cc1 (some centres undefined)	none
Cn1ccnc1-c1nccn1-c1ccc(OCC2CCCO2)cc1 (centres undefined)	none
C=CCn1c(=O)c(-c2nc(-c3ccc(OCC)cc3)no2)c(O)c2ccccc21	none
CC(=O)N1N=C(c2ccc3ccccc3c2)OC1c1cccc(Cl)c1 (centres undefined)	none
Cc1ccc(NC(=O)Nc2ccc(C#N)cc2)cc1Cl	Tgondii IFNg -71
Cc1nc(-c2ccc(Cl)cc2)sc1CCNC(=O)c1ccc(OC(C)C)cc1	none
COc1ccccc1C(=O)N1CCC2(CC1)Nc1ccc(Cl)cc1-n1cccc12	none
Nc1nc(=S)c2ncn([C@@H]3O[C@H](CO)[C@@H](O)[C@H]3O)c2[nH]1	Tgondii IFNg -77
Cc1cnn(Cc2nc(-c3ccc(NC(=O)c4cccc(C#N)c4)cc3)oc2C)c1	none
Cc1ccc(Cl)cc1N1CCN(c2c(C)c(C)nc3ncnn23)CC1	none
COc1ccc(C2NC(=S)NC3=C2CCc2ccccc23)cc1 (centres undefined)	none
Cc1cnc(CNC(=O)c2nc(-c3cn(Cc4ccccc4)c(C)n3)n3ccccc23)cn1	none
O=c1[nH]nc(-c2cc3c(s2)CCCC3)o1	Tgondii IFNg -100
CCN1c2ccccc2C(=O)NC12CCN(C(=O)c1ccc(C(F)(F)F)cc1)CC2	none
COC(=O)c1ccc(NC(=O)C(=O)NCCc2sc(-c3ccc(Cl)cc3)nc2C)cc1	none
CCN1c2cc(C)ccc2-n2cccc2C12CCN(C(=O)Nc1ccccc1Cl)CC2	Tgondii IFNg -110
COc1cccc(C(=O)N2CCC(C(=O)NCCc3csc(-c4ccccc4)n3)CC2)c1	none
CN(C)CCOc1ccc(/C(=C(/CCCl)c2ccccc2)c2ccccc2)cc1	Tgondii IFNg -88
CCc1ccc(-c2c(-c3ccccc3)ncn2CCS(C)(=O)=O)nc1	none
COc1cc(CCC(=O)N2CCC3(CC2)Nc2ccccc2-n2cccc23)cc(OC)c1OC	none
COC(=O)C1=C(C)NC(C)=C(C(=O)O[C@@H]2CCCN(Cc3ccccc3)C2)[C@@H]1c1cccc([N+](=O)[O-])c1	none
